Screens: PubChem, National Center for Advancing Translational Sciences (NCATS)
An excerpt weighted towards active compounds, which were near 19% of everything screened.
MCF10A rerep: induces DNA re-replication in MCF 10a normal breast cells; Potency, µM (titrated, usually from 46.1 µM), for inactives: top-dose activity, positive = re-replication, hits mostly activators; MCF 10A DNA re-replication, Hoechst nuclear intensity, 48 h; actives 2.9% (n = 350,000); AID 624296; also: potency is read from the fitted curve at half-maximal effect; % of control where 0% means no effect; nearly all actives have a fitted effect of over 50% in size
IL1B secr inh: blocks inflammasome-driven IL-1 beta release | THP-1 LPS/ATP IL-1B secretion, AlphaLISA, 16 h; stronger effect = lower value | activity change, % at 57.5 µM | actives 4.7% (n = 360,000); in the data active = activity change below about -50%; inconclusive = mostly about -30% to -49%; also: % is scaled to controls: 0 for no effect and ±100 for the full control effect
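THP-1 cells pretreated 1 hr with compounds (up to 57.5 uM final), then stimulated with LPS (250 ng/mL final) plus ATP (1.25 mM final); secreted IL-1B measured by AlphaLISA after 16 hr, decreased signal indicating inhibition.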
DT40 TDP1 no CPT: qHTS for Inhibitors of human tyrosyl-DNA phosphodiesterase 1 (TDP1): qHTS in cells in absence of CPT; DT40 Tdp1-/- hTDP1 cells, no CPT, ATP luminescence, 48 h; Potency, µM (doses to about 46.2 µM), for inactives: at the top dose activity change, negative = growth inhibition, actives largely listed as inhibitors; actives 15% (n = 420,000); AID 686978, 2013; also: potency is read from the fitted curve at half-maximal effect; % is scaled to controls: 0 for no effect and ±100 for the full control effect; nearly all actives have a fitted effect of over 55% in size
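Chicken DT40 Tdp1-/- cells stably complemented with human TDP1 were seeded at 400 cells/well with DMSO in place of 20 nM camptothecin. After compound pinning, cells grew at least 48 hr at 37 °C; viability read by CellTiter-Glo luminescence.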
SW480 rereplic: inducers of DNA re-replication in SW480 colon cancer cells | actives 1.8% (n = 340,000) | AID 624297 | SW480 DNA re-replication, Hoechst DNA content imaging, 48 h | Potency, µM (titrated, usually from 46.1 µM), for the others: top-dose re-replication activation, hits mostly activators; also: potency is read from the fitted curve at half-maximal effect; % of control where 0% means no effect; nearly all actives have a fitted effect of over 55% in size
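Per well, 250 cells were exposed to pinned compound for 48 hr. Nuclear DNA was visualised with Hoechst (40 min, 37 C) and total object intensity recorded by fluorescence scanning.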
BCR signal inh: blocks chronic active B-cell receptor signaling; ABC-DLBCL IkBa-CBG/CBR reporter, luminescence ratio, 4 h; Potency, µM (top dose mostly 46.1 µM), without a hit: top-dose activity change, negative = inhibition, actives largely listed as inhibitors; actives 0.05% (n = 340,000); active = well fitted inhibition curve with a large enough effect in the signal ratio, with a control signal flat, not every such curve was filed as active; inconclusive = small, poorly fitted or top-dose-only effect, or effect the other way, or a change in a side signal; the % refers to the signal ratio;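 also: potency is read from the fitted curve at half-maximal effect; plate controls were basal doxycycline-induced cells for no effect and cells given 10 µM MG132 for full effect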
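TMD8 human ABC-DLBCL cells with doxycycline-inducible IκBα–green luciferase fusion and unfused red luciferase, in 0.5% FBS medium; compounds up to 46 uM, 4 h at 37C. Green/red luminescence ratio, filter-overlap corrected, fitted to concentration-response curves.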
DT40 TDP1 CPT: growth inhibition of DT40 Tdp1-/-;hTDP1 cells with camptothecin (screen for TDP1 inhibitors); chicken DT40 Tdp1-/-;hTDP1 cells + 20 nM CPT, ATP luminescence, 48 h; Potency, µM (series often up to 46.2 µM), inactives show at the highest dose activity change, negative = growth inhibition, usual class: inhibitors; actives 12% (n = 420,000); AID 686979; also: potency is read from the fitted curve at half-maximal effect; % is scaled to controls: 0 for no effect and ±100 for the full control effect; nearly all actives have a fitted effect of over 55% in size
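Cell growth measured by CellTiter-Glo luminescence after a minimum 48 h, 37 C compound exposure with 20 nM CPT in Tdp1-knockout DT40 cells stably expressing hTDP1, seeded 400/well; qHTS titration format.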
Starred values were filed as active, the others as inactive; ? = inconclusive; nt = no result shown; [ ] = another dose, or the depositor's remark. Unless noted, calls follow the shape of the dose curve; as a rule, active = well fitted curve in the direction sought with a large enough effect; inconclusive = small, poorly fitted or top-dose-only effect, or another doubt; inactive = no such curve, though single readings can be large; an effect the other way counts as inactive or inconclusive.

SMILES	MCF10A rerep	IL1B secr inh	DT40 TDP1 no CPT	SW480 rereplic	BCR signal inh	DT40 TDP1 CPT
C[C@@H](c1ccccc1)N1C[C@@H](COCc2ccccc2)Oc2cc(N3CCC[C@H]3C(N)=O)ccc2S1(=O)=O	nt	34	?	nt	nt	?
Cc1ccc(Cl)cc1NC(=O)c1oc2ccc(S(=O)(=O)N3CCCCCC3)cc2c1C	nt	nt	-20%	nt	7%	-27%
Nc1c(C(=O)Nc2cccc(Cl)c2)sc2nc3c(cc12)CN(Cc1ccccc1)CC3	nt	nt	15µM*	nt	nt	7.3µM*
O=C(CNC(=O)c1cccc(Cl)c1)NCCCSc1ccccc1	5%	1	23µM*	-2%	0%	?
COc1ccc(CN(CCC#N)CCC2(c3ccccc3)CC(C)N(C)CC2C)cc1OC (configuration not stated)	?	-20	-16%	13%	-1%	3%
COCC(C)n1c(SCc2cc(=O)n3cc(C)ccc3n2)nc2ccccc2c1=O (configuration not stated)	26%	5	10µM*	1%	-5%	?
CC(NC(=S)NCc1ccccc1)C12CC3CC(CC(C3)C1)C2 (configuration not stated)	13%	0	-8%	-17%	7%	30%
O=C(CN1c2ccccc2Sc2ccccc21)NNC(=O)Nc1ccc(Cl)cc1	?	-80*	?	?	?	?
Cc1noc(C)c1S(=O)(=O)N(C)C[C@H]1Oc2ccc(NC(=O)NC3CCCCC3)cc2C(=O)N([C@H](C)CO)C[C@@H]1C	?	-9	-4%	-5%	2%	?
c1ccc(CCNc2ncnc3c2cnn3-c2ccccc2)cc1	?	?	?	18µM*	?	?
CCCCN1C(=O)C(=O)N(CC(=O)c2cc(C)n(-c3cc(C)on3)c2C)C1=O	2%	-20	9%	0%	4%	-8%
COC(=O)c1ccccc1C(=O)NCC1Cc2cc(-c3nc(C)cnc3C)ccc2O1 (configuration not stated)	nt	nt	-9%	nt	nt	11%[9.04 µM]
O=C(CCl)N(c1ccccc1)c1c[nH]c2ccccc12	15µM*	-100*	2.9µM*	?	?	2.3µM*
CCOc1ccc(NC(=O)COC(=O)c2cc(S(=O)(=O)N3CCCC3)ccc2C)cc1	?	-15	?	-11%	0%	21µM*
Cc1nn(-c2ccccc2)c(C)c1/C=C1\C(=O)N(C)C(=S)N1C	1%	4	16µM*	0%	-9%	?
COc1ccc(Cn2c(C(=O)O)c(CNC3CCCC3)c3ccc(OC)cc32)cc1	nt	nt	-29%	nt	nt	?
O=C1C(F)=CC(COC(c2ccccc2)(c2ccccc2)c2ccccc2)OC1n1cc(F)c(=O)[nH]c1=O (configuration not stated)	2.6µM*	-101*	1.5µM*	7.3µM*	nt	1.6µM*
CN(C)CCCN(C(=O)c1ccc(S(=O)(=O)N(C)C)cc1)c1nc2cc3c(cc2s1)OCO3	2%	-24	?	-7%	?	?
Cc1cc(C)nc(SCc2nnc(SCC(=O)Nc3nc(-c4ccccc4)cs3)n2-c2ccccc2)n1	12%	0	18µM*	-1%	?	?
Cc1ccc(NC(=O)COc2ccc(Cl)cc2Cl)cc1S(=O)(=O)N1CCOCC1	11%	-57*	?	-1%	13%	?
Cc1ccc(OCCSc2nc3ccccc3n2CC(=O)O)cc1C	0%	-9	1%	-18%	12%	7%
OC[C@@H]1CN(Cc2ccc3c(c2)OCO3)C[C@H](n2cnc3c(N4CCN(c5ccccc5)CC4)ncnc32)O1	nt	-1	?	nt	nt	18µM*
COCCn1ccc2c(OCC(=O)Nc3cccc(NC(C)=O)c3)cccc2c1=O	11%	-14	-25%	-7%	?	-23%
COc1ccc(CNC(=O)COC(=O)c2cc(C)oc2C)cc1	nt	-17	-21%	nt	nt	-2%
CC(C)CN=Cc1c(O)c([N+](=O)[O-])cc2oc3c(c12)CCCC3	?	22	?	-2%	?	?
SMILES	MCF10A rerep	IL1B secr inh	DT40 TDP1 no CPT	SW480 rereplic	BCR signal inh	DT40 TDP1 CPT
COCCNC(=O)/C(C#N)=C/c1c(F)cccc1Cl	?	-54*	10µM*	-32%	11%	?
Cc1cc(-c2nnc(SCC(=O)Nc3cccc(F)c3)n2N)n[nH]1	-4%	4	-6%	-11%	9%	-12%
CCCCOC(=O)CSc1nc2c(cc1C#N)C(=O)CC(C)(C)C2	15%	-15	-22%	-4%	-6%	-18%
CCN(Cc1ccccc1)C(=O)c1cccc(S(=O)(=O)N2CCN(c3ccccc3)CC2)c1	9%	-6	21µM*	0%	0%	16µM*
O=C(CC1C(=O)NCCN1CC1CCCCC1)NCc1cc(F)ccc1F (configuration not stated)	-4%	-11	?	-9%	10%	23µM*
COc1ccc(C(=O)C[n+]2cccc3cc(Cl)ccc32)cc1	nt	nt	16µM*	nt	nt	?
COc1ccc(-c2cc3nc4n(c(=O)c3s2)CCC4)cc1	-7%	0	?	-6%	-21%	15µM*
O=C(/C=C/c1ccc(Br)cc1)N1CCN(Cc2ccccc2)CC1	?	-81*	?	-3%	nt	?
CC(C)(C)OC(=O)N1CCC[C@H]1C(=O)N1CCC[C@H]1C(=O)NCc1ccncc1	nt	0	-11%	nt	nt	-17%
COc1cccc(C(=O)N2CCCCC2CCN2CCCCC2)c1 (configuration not stated)	nt	nt	-16%	nt	nt	-22%
CN(C)c1nc(C#N)nc(N2CCOCC2)n1	13%	-19	?	-1%	-16%	?
CCN1CCc2nc3sc(C(=O)N4CCc5ccccc5C4)c(N)c3cc2C1	18µM*	-73*	?	3%	4%	?
O=C(Nc1cccc(F)c1)c1cc(S(=O)(=O)N2CCC(C(=O)O)CC2)ccc1F	-1%	-6	0%	-8%	2%	-3%
CSc1ccc(CCNC(=O)c2ccc(-n3c(C)cc4c3CCC(C)C4)cc2)cc1 (configuration not stated)	nt	nt	-9%	nt	nt	3%
COc1ccc(-c2c(-c3ccc4c(c3)OCO4)noc2-c2ccsc2)cn1	nt	nt	14µM*	nt	nt	13µM*
CCOC(=O)c1ccccc1NC(=O)CSc1nc2[nH]ncc2c(=O)[nH]1	0%	-7	-2%	-2%	?	-27%
COc1ncc2nc(-c3cn(C)c4ccccc34)c(=O)n(-c3ccccc3)c2n1	nt	nt	-28%	nt	nt	-1%
C#CC(=O)CC1(CN(Cc2ccccc2)C(=O)OC(C)(C)C)CCCCC1	-6%	?	10µM*	?	nt	12µM*
